Gli-Sufu antag: Gli-Sufu pathway antagonism; Sufu-KO-LIGHT fibroblasts, Gli luciferase reporter luminescence; inhibition, % at 5 µM; hit rate 0.74% among 340,000;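 active = inhibition above about 55%, limit read from the data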;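 also: 0% = DMSO-treated cells and 100% = wells with medium but no cells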
Shn3 inh set2: inhibitors of Schnurri-3 3'UTR reporter in osteoblasts; Clone20 osteoblast Shn3 3'UTR firefly luciferase, 24 h; inhibition, % at 12.5 µM; hit rate 0.52% among 360,000;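 active = mean inhibition of at least 75% with every replicate also reaching 75%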;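 also: 0% = median of neutral control wells and 100% = pilot-screen positive control compound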
aSyn 5UTR inh: MLPCN primary screen, SNCA 5' untranslated region | alpha-synuclein 5'UTR reporter, inhibitor activity | inhibition, % (tested at 7.5 µM) | hit rate 0.82% among 300,000; in the data active = inhibition above about 60%;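 also: H4 neuroglioblastoma cells stably carrying SNCA 5'UTR luciferase fusion; 0% = DMSO wells and 100% = positive control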
H9c2 TAG inh: triacylglycerol accumulation inhibition; hit rate 0.66% among 230,000; inhibition, % at 12.5 µM; H9c2 cells, Nile Red lipid (TAG) fluorescence; cells loaded with 200 µM oleic acid;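 active = pattern-corrected inhibition of lipid staining of at least 50% with the nuclear-stain viability signal not falling by more than 50%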;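 also: 0% = DMSO wells and 100% = triacsin C control wells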
Jurkat NFkB inh: lowers PMA/ionomycin-induced NF-kB signal in Jurkat cells; PMA/ionomycin-induced NF-kB luciferase reporter, luminescence; inhibition, % at 4 µM; hit rate 0.53% among 330,000; in the data active = inhibition above about 50%
697 NFkB inh: lowers PMA/ionomycin-induced NF-kB signal in 697 B cells; 697 B-cell NF-kB luciferase reporter, 16 h; hit rate 0.33% among 330,000; inhibition, % at 4 µM; in the data active = inhibition above about 35%
697 NFkB conf: inhibitors of the PMA/ionomycin-induced NF-kB reporter in 697 B cells, retest | 697 B-cell NF-kB luciferase, 16 h | shares compounds with 697 NFkB inh | hit rate 35% among 2,000 | inhibition, % at 4 µM; in the data active = inhibition mostly above about 28%, no sharp cut-off; inactive = mostly below about 22%
* = called active by the depositor; i = inactive; x = no result shown. Sampled rows, rich in hits. Any-hit rate of the full collection: about 2.3%.

SMILES | Gli-Sufu antag | Shn3 inh set2 | aSyn 5UTR inh | H9c2 TAG inh | Jurkat NFkB inh | 697 NFkB inh | 697 NFkB conf
Cc1nc(NC(=O)CN(C)S(=O)(=O)c2ccc(Br)cc2)sc1C | -1.3 | 14.7 | 16.2 | x | -3.1 | 12.9 | x
COc1ccc(S(=O)(=O)N2CCOC2CNC(=O)C(=O)NCc2ccccn2)cc1OC (stereo not drawn) | x | 59.3 | x | 4.0 | x | x | x
Brc1cc2c(cc1/C=N/Nc1nc3ccccc3s1)OCO2 | -76.6 | -65.5 | -116.9 | -0.4 | -86.2 | -133.6 | x
O=S(=O)(Nc1ccccn1)c1cccc(S(=O)(=O)c2ccc(Br)cc2)c1 | 5.9 | 13.8 | 6.6 | 0.2 | -17.6 | -30.2 | x
COc1cccc(NC(=O)C2CCN(S(=O)(=O)c3ccc4[nH]c(=O)oc4c3)CC2)c1 | -7.8 | -13.0 | -7.7 | x | 13.0 | -1.2 | x
Nc1cc(Cl)nc(N/N=C/c2ccc([N+](=O)[O-])cc2)n1 | 10.3 | 2.7 | 13.9 | -7.5 | 1.8 | 40.9* | 11.4
O=[N+]([O-])c1ccn(-c2nc(-c3ccccc3)cc(C(F)(F)F)n2)n1 | -7.8 | 7.5 | 2.8 | -5.1 | -10.8 | 38.9* | 2.6
CSc1cccc(CNC(=O)C2CCC(=O)N(CCc3ccccn3)C2)c1 (stereo not drawn) | -5.2 | 0.4 | -0.4 | 0.3 | -2.8 | 8.7 | x
CCC(=O)NC(=S)Nc1ccc(-c2nc3ccc(C)cc3s2)cc1 | -117.5 | -79.5 | -238.4 | x | -114.8 | -137.6 | x
COc1cc(/C=C/C(=O)Nc2ccncc2)cc(OC)c1OC | 4.0 | 2.1 | -1.9 | x | 23.9 | -55.5 | x
CNC(=O)[C@@H]1C[C@H]1[C@@H](NC(=O)CNC(=O)OCc1ccccc1)c1ccccc1 | -3.9 | x | 16.3 | x | 5.8 | 9.8 | x
CCOC(=O)c1ccc2nc(NC(=O)c3ccco3)sc2c1 | -94.1 | -31.5 | -46.1 | -35.0 | -90.0 | -301.7 | -272.7
O=C(CCSc1nnc2scc(-c3ccccc3)n12)NCc1ccc2c(c1)OCO2 | -3.9 | 1.9 | 22.0 | x | -2.4 | 6.5 | x
CCN(CC)CCOC(=O)c1ccc(NC(=O)CCCN2C(=O)S/C(=C/c3ccc(OC)cc3)C2=S)cc1 | 45.7 | 41.1 | 96.5* | x | -13.0 | 52.3* | 60.2*
CC(=O)Nc1ccc(OC(F)(F)Cl)cc1 | -3.7 | 11.2 | 4.7 | -1.4 | -11.8 | 1.3 | x
O=C(CSc1nc(Nc2ccccc2)nc(N2CCOCC2)n1)N1CCc2ccccc21 | 8.0 | 19.0 | 9.0 | x | -7.9 | 14.5 | x
Cc1oc(=O)c(NC(=O)c2ccccc2)cc1C(N)=O | 16.8 | -4.9 | 1.1 | x | -13.4 | -5.0 | x
CCOC(=O)c1nn(-c2ccccc2)c(C#N)c1NC(=O)c1nn(CC)cc1Br | 22.8 | 69.9 | 27.1 | x | 13.0 | 37.0* | 40.2*
COc1ccc2nc(NC(=O)c3cnccn3)sc2c1 | -50.7 | -39.8 | -5.8 | x | -114.6 | -135.0 | x
O=C(c1cc(-c2ccc(Cl)cc2Cl)on1)N1CCOCC1 | -125.6 | 12.2 | 79.8* | x | -122.8 | -293.4 | -186.1
O=c1c2ccccc2cnn1-c1ccc(Br)cc1 | -1.7 | -51.0 | -34.7 | 0.2 | -126.7 | -167.2 | x
COC(=O)c1ccc(-c2ccc([C@H]3[C@H]4C=CC[C@@H](C)[C@@H]4C(=O)N3Cc3ccccc3)c(F)c2)cc1 | 3.0 | 8.2 | -12.3 | -1.1 | 1.2 | -36.6 | x
CCOc1ccc(OCc2ccc(C(=O)NN)o2)cc1 | -64.7 | -56.5 | -40.2 | -7.3 | -20.2 | -102.4 | x
COc1cc(-c2nc(S(=O)(=O)c3ccc(Cl)cc3)c(N3CCOCC3)o2)cc(OC)c1OC | 9.7 | 0.4 | 20.2 | x | 12.2 | 27.9 | x
CCCCCN(C(=O)CCC(=O)OCc1cccc(Br)c1)c1c(N)n(CCCC)c(=O)[nH]c1=O | 13.4 | 11.6 | 10.5 | -7.8 | 11.9 | 35.2* | 2.3
CN(C)c1nc2c(N)ncnc2n1C1OC(CO)C(O)C1O (stereo not drawn) | -6.2 | 4.6 | x | -2.1 | x | x | x
O=c1[nH]c(NC2CCN(S(=O)(=O)c3ccccc3C(F)(F)F)CC2)nc2c1CCCC2 | -13.9 | 30.3 | 17.8 | x | 36.1 | 44.1* | 25.9
CCn1c(CN2CCN(c3ccc(Cl)cc3)CC2)nc2ccccc21 | 5.8 | -0.2 | 14.2 | x | 13.1 | 45.8* | 51.1*
COc1cccc(CNC(=O)C2CCN(c3nn4c(=O)cc(C)nc4s3)CC2)c1 | -4.1 | 0.9 | 10.3 | x | 15.6 | -13.7 | x

Bioassay records (PubChem BioAssay)
